Assay outcomes (PubChem BioAssay)
Most compounds without a hit are left out; they make up all but 3.3% or so of the library.
KCC2 mod – KCC2 cotransporter modulators, thallium flux, primary screen, cell-based, HEK293 KCC2, FluoZin-2 fluorescence, MLSMR. Solute carrier family 12 member 5 (Homo sapiens), Q9H2X9. B-score of Tl+ flux slope (higher = more flux/activation; lower = inhibition) at 10 µM. 190,000 tested, 2.2% active. KCC2 cells, thallium flux FluoZin-2 fluorescence. AID 1456, 2008;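 active means thallium flux slope and its plate-corrected score both differing from the plate sample mean at a set confidence after two filtering rounds, in either direction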;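 further: slope of fluorescence scaled to starting intensity during 10 to 20 s after thallium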
H9c2 protect – cardioprotection against H2O2-induced cell death, primary screen, uHTS, H9c2 cells, ATPLite luminescence; 360,000 tested, 0.63% active; H9c2 cardiomyocytes, H2O2 injury protection, 2 h; protection from H2O2 cell death, % at 20 µM;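 active means compounds giving at least 50% protection of heart cells from peroxide-induced death in the single-dose screen, raw or plate-pattern-corrected value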;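 further: 0% = DMSO wells with peroxide and 100% = DMSO wells without peroxide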
Efflux pump mplx – inhibitors of Candida efflux pumps in yeast, primary screen, S. cerevisiae, Nile Red, multiplex; inhibition, % at 10 µM; 330,000 tested, 0.44% active; AID 485275, 2010; S. cerevisiae Candida pump triplex;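 active means plate passing quality check with inhibition over a set limit, or well fluorescence over plate mean plus 4 SD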;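 further: Nile Red retained in pooled yeast measured as flow cytometry median fluorescence; 0% = buffer negative control and 100% = Enniatin B positive control; higher means more Nile Red kept so more efflux inhibition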
Calb FLC – C. albicans growth inhibition with fluconazole, primary screen, CaCi-2 strain, Alamar Blue fluorescence; C. albicans CaCi-2 (fluconazole-resistant clinical isolate) + fluconazole, 48 h; growth inhibition, % (test concentration not listed); 300,000 tested, 0.57% active;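 active means growth inhibition above about 58% in most replicates, limit read from the data, passing the limit was not always enough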;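 further: all wells also contain fluconazole at 8 µg/ml as a sub-toxic cotreatment; 0% = median of DMSO wells and 100% = median of geldanamycin control wells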
PHOSPHO1 block – PubChem AID 1565; inhibition, % at 13.3 µM; Phosphoethanolamine/phosphocholine phosphatase (Homo sapiens), Q8TCT1; recombinant PHOSPHO1, absorbance phosphatase assay; 290,000 tested, 1.1% active; in the data active means inhibition above about 60%
Numbers without * were called inactive.

Results for Cc1ccc(CNC(=O)CCc2nc3ccccc3c(=O)[nH]2)cc1 ?
KCC2 mod: 0.81; H9c2 protect: 51*; Efflux pump mplx: 0; Calb FLC: -9; PHOSPHO1 block: -4

Results for Cc1cc([N+](=O)[O-])ccc1P(=O)(O)c1ccc([N+](=O)[O-])cc1C ?
H9c2 protect: 0

How did O=[N+]([O-])c1ccc(-c2cn(-c3ccc(Cl)cc3)c(=S)[nH]2)cc1 do in these assays?
KCC2 mod: 3.7*; H9c2 protect: 0; Efflux pump mplx: 0; Calb FLC: 5; PHOSPHO1 block: 3

Results for Cc1cc2occ(CC(=O)N(CC(C)C)c3c(N)n(Cc4ccccc4)c(=O)[nH]c3=O)c2cc1C ?
H9c2 protect: 3; Efflux pump mplx: 0; Calb FLC: -36

How did COc1cccc(NC(=O)COc2cccc3c2CCNC3=O)c1 do in these assays?
H9c2 protect: 56*; Efflux pump mplx: 0; Calb FLC: -2

Results for CCn1nc(C(=O)Nc2nc(-c3ccccn3)cs2)c2ccccc2c1=O ?
H9c2 protect: 79*; Efflux pump mplx: 0

How did CC1(C)Cc2c(c(N3CCOCC3)nc3sc4c(NN)ncnc4c23)CS1 do in these assays?
H9c2 protect: 59*; Efflux pump mplx: 0; Calb FLC: -8; PHOSPHO1 block: 7

How did CCOc1ccc2nc(N3CCCC(C(=O)NC4CCCC4)C3)sc2c1 (centres undefined) do in these assays?
H9c2 protect: -8; Efflux pump mplx: 0; Calb FLC: -5; PHOSPHO1 block: 17

How did S=c1[nH]nc(-c2ccco2)n1/N=C/c1cccc(Cl)c1Cl do in these assays?
KCC2 mod: 49*; H9c2 protect: 0; Efflux pump mplx: 0; Calb FLC: inconclusive; PHOSPHO1 block: 11

How did O=[N+]([O-])c1cnccc1Nc1ccccc1 do in these assays?
KCC2 mod: -0.24; H9c2 protect: -3; Efflux pump mplx: 0; Calb FLC: 9; PHOSPHO1 block: -7

What do the screens show for `CC(C)(C)C(=O)Nc1ccc(C(=O)N/N=C/c2ccccc2OC(=O)c2ccc(Cl)cc2)cc1`?
KCC2 mod: -2.9; H9c2 protect: 16; Efflux pump mplx: -3; Calb FLC: 1; PHOSPHO1 block: -17

How did COc1ccc(-c2cc(C(F)F)n3ncc(C(=O)N4CCN(C(=O)c5ccco5)CC4)c3n2)cc1 do in these assays?
KCC2 mod: -1.1; H9c2 protect: -2; Efflux pump mplx: 0.8*; Calb FLC: -3; PHOSPHO1 block: 10

What do the screens show for `Cc1sc(NC(=S)NC(=O)c2ccco2)c(C(N)=O)c1C`?
KCC2 mod: 0.6; H9c2 protect: -10; Efflux pump mplx: 0; Calb FLC: -6; PHOSPHO1 block: -7

Results for COCCCNC(=O)CCC(=O)NNc1nc2ccccc2c2nc(-c3ccccc3)nn12 ?
KCC2 mod: 0.22; H9c2 protect: 10; Efflux pump mplx: 0; Calb FLC: -1; PHOSPHO1 block: 1

What do the screens show for `Cc1ccsc1/C=N/NC(=O)c1sccc1C`?
KCC2 mod: 5.7*; H9c2 protect: -4; Efflux pump mplx: 0; Calb FLC: 1; PHOSPHO1 block: -4

Results for Cc1ccc(-c2csc(NCCn3c(C)nc4cc(C(F)(F)F)ccc43)n2)cc1 ?
H9c2 protect: -12; Efflux pump mplx: 0

How did CN(C)CC(C(=O)c1ccccc1)c1ccccc1 (centres undefined) do in these assays?
KCC2 mod: 1; H9c2 protect: -32; Efflux pump mplx: 0; Calb FLC: 21; PHOSPHO1 block: 14

What do the screens show for `COc1cccc(N=Nc2ccc(O)c3ncccc23)c1`?
H9c2 protect: 14; Efflux pump mplx: 0; Calb FLC: 101*; PHOSPHO1 block: 26

Results for CC(=O)c1c(C)nc(-c2cccc([N+](=O)[O-])c2)n1O ?
KCC2 mod: 1; H9c2 protect: 9; Efflux pump mplx: 0; Calb FLC: 76*; PHOSPHO1 block: 38

What do the screens show for `N#CC1=C2SCN(c3ccccc3)CN2C(=O)CC1c1cccs1` (centres undefined)?
KCC2 mod: 0.19; H9c2 protect: 3; Efflux pump mplx: 0; Calb FLC: 41; PHOSPHO1 block: 81*

Results for Cc1ccccc1NC(=S)c1nc2ccccc2[nH]1 ?
KCC2 mod: 46*; H9c2 protect: -4; Efflux pump mplx: 1; Calb FLC: 13; PHOSPHO1 block: -8

How did CCOc1ccccc1CN1CCN(Cc2cn(C)nc2-c2ccccc2)CC1CCO (centres undefined) do in these assays?
KCC2 mod: 0.082; H9c2 protect: 3; Efflux pump mplx: 0; Calb FLC: 4; PHOSPHO1 block: 60*

How did COCCCNC(=O)c1ccccc1N(Cc1ccccc1)S(=O)(=O)c1ccccc1 do in these assays?
H9c2 protect: 7; Efflux pump mplx: 0; Calb FLC: 6; PHOSPHO1 block: 19

Results for C/C(N)=C(/C#N)C(=O)CSc1nc2cc(Cl)ccc2c(=O)n1-c1ccc(C)cc1 ?
KCC2 mod: 8.7*; H9c2 protect: -11; Efflux pump mplx: 0; Calb FLC: 1; PHOSPHO1 block: -9

What do the screens show for `CCNC(=S)NNC(=O)c1csc2c1CCCC2`?
KCC2 mod: -0.34; H9c2 protect: 4; Efflux pump mplx: 0; Calb FLC: -4; PHOSPHO1 block: 56

What do the screens show for `COc1cc(/C=C2\SC(=S)N(CC(=O)NC3=NCCS3)C2=O)cc(OC)c1OC`?
KCC2 mod: 0.3; H9c2 protect: 3; Efflux pump mplx: 0; Calb FLC: -8; PHOSPHO1 block: -25

How did CC(C(=O)N1c2ccccc2CC1C)N1CCN(S(=O)(=O)c2ccccc2F)CC1 (centres undefined) do in these assays?
H9c2 protect: 5; Efflux pump mplx: 0

What do the screens show for `N#Cc1c(NC(=O)c2ccc(Cn3cc(Br)cn3)o2)sc2c1CCCCC2`?
KCC2 mod: -0.68; H9c2 protect: -8; Efflux pump mplx: 0; Calb FLC: -1; PHOSPHO1 block: 0

Results for Fc1ccc2c(c1)C(c1ccncc1)=NNC(c1cccnc1)=N2 ?
KCC2 mod: -0.45; H9c2 protect: 2; Efflux pump mplx: 0; Calb FLC: 81*; PHOSPHO1 block: 35

How did O=C(NCc1cccnc1)c1ccc(CS(=O)(=O)c2ccc(Cl)cc2)o1 do in these assays?
KCC2 mod: -5.3*; H9c2 protect: -5; Efflux pump mplx: 0; Calb FLC: -2; PHOSPHO1 block: 38

How did O=c1cc(-c2ccccc2Cl)oc2ccc([N+](=O)[O-])c(O)c12 do in these assays?
KCC2 mod: 2.4; H9c2 protect: 2; Efflux pump mplx: 0; Calb FLC: -4; PHOSPHO1 block: -4

What do the screens show for `CC(=O)c1cccc(NC(=O)c2cccc3c(-c4cccc(C(N)=O)c4)coc23)c1`?
H9c2 protect: 6

What do the screens show for `CN(CC(=O)Nc1cccc(F)c1)C(=O)Cc1n[nH]c(=O)c2ccccc12`?
H9c2 protect: 74*; Efflux pump mplx: 0
